In PubChem BioAssay AID492953 (The Scripps Research Institute Molecular Screening Center, 2010) one finds inhibition data, which are given here for 92 compounds.

The campaign covered roughly 340,000 compounds. About 4,200 (1.2%) were called active. This excerpt belongs to a sample that is enriched for actives. A number with no mark means an inactive call.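 How the source made its calls: active means inhibition above the mean of all tested compounds plus 3 SD (cut at about 24% in these data); inactive means the rest.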

The term inhibition denotes the change of the read-out against control, counted positive when it falls.

Sequence of Platelet-activating factor acetylhydrolase IB subunit alpha2 (Homo sapiens) (P68402 whole entry, looked up): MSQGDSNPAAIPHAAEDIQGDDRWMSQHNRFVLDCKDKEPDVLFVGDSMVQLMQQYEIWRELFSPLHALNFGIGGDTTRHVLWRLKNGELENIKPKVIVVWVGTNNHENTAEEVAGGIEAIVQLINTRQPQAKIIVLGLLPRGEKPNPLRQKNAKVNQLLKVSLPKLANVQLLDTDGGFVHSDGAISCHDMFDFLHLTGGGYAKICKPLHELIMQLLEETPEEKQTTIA

This assay addresses Platelet-activating factor acetylhydrolase IB subunit alpha2 (Homo sapiens) (UniProt P68402). As to the kind of experiment: PAFAH1B2 enzyme inhibitors, primary screen, biochemical, fluorescence polarization, human (AID 492953).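 Further: 0% = enzyme with DMSO and 100% = wells lacking PAFAH1B2.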 To be noted: recombinant PAFAH1B2, FP-rhodamine activity probe, at 3.39 µM, stronger effect = higher value. Background: Polarisation of emitted light reports the rotation of a fluorescent probe.
Turning to `COc1ccc(CCNC(=O)c2ccc(NC(=O)CC3SC(N4CCCCC4)=NC3=O)cc2)cc1OC` (configuration not stated), the inhibition was 1.09%. Regarding `COc1ccc(-c2csc3ncnc(N4CCN(S(=O)(=O)c5cccc(F)c5)CC4)c23)cc1`, the inhibition was 5.03%. Take `Cc1ccc(S(=O)(=O)NC(=O)Nc2nc(-c3ccc(F)c(F)c3)cs2)cc1`: the inhibition is 30.1% (active).

As to `COc1ccc(C2c3c(C)nn(-c4ccccc4)c3NC(=O)N2c2ccccc2)cc1` (configuration not stated), the inhibition was 0.39%.

As to `O=C(CCS(=O)(=O)c1ccccc1)NC1CCCC1`, the inhibition is 5.22%. Regarding `COc1ccc(C2(CNC(=O)Cc3ccc(OC)c(OC)c3)CCCC2)cc1`, the inhibition is -0.19%. As to `COc1ccc(Cl)cc1NC(=O)CCS(=O)(=O)c1ccc(Br)cc1`, the inhibition is 10%. As to `CC(C=Cc1ccccc1)=NNS(=O)(=O)c1ccc([N+](=O)[O-])cc1`, the inhibition was 6.62%. In the case of `COc1ccc(-c2cc(=O)oc3cc(OCC(=O)N[C@@H](Cc4c[nH]c5ccccc45)C(=O)O)ccc23)cc1`, the inhibition is 4.23%. The figure for `COc1ccc(/C(C)=N/N2CCOCC2)c(O)c1` is 3.71%; for `Cc1cc(=O)[nH]c(SCc2cccc(F)c2)n1` it is 3.14%. Next, `Cc1ccc(S(=O)(=O)N2CCN(C)CC2)cc1C(=O)NC1CCCCC1`: 25.7% (active); `CCOC(=O)N1CCN(c2c(NCCCN3CCCC(C)C3)c(=O)c2=O)CC1` (configuration not stated): -3.22%; `Cc1nnc(NC(=O)CSc2nc(C3CCCCC3)nc3ccccc23)s1`: 0.98%. Regarding `O=C(NC1CCN(S(=O)(=O)c2ccc(F)cc2)CC1)c1ccccc1`, the inhibition is 2.57%.

As to `COCc1[nH]nc2c1C(C1C=CCCC1)C(C#N)=C(N)O2` (configuration not stated), the inhibition is 4.96%. For `COc1ccc(CCNC(=O)CN2CCC(n3nnc4cc(F)ccc43)CC2)cc1OC`, the inhibition was 4.75%. Turning to `CN(CC(=O)Nc1ccc(Cl)cc1)C(=O)CNC(=O)c1ccc2ccccc2c1`, the inhibition was 29% (active). Regarding `O=C(N/N=C\c1cccnc1)c1cc(-c2ccccc2)nc2c(Cl)cccc12`, the inhibition is -6.71%.

In the case of `CCOc1ccc(NC(=O)CSc2nc3ccccc3c(=O)n2Cc2cccs2)cc1`, the inhibition is 6.05%. In the case of `CCCCNC(=O)N(O)C1N(/N=C/c2ccc(N(C)C)cc2)C(=S)SC1(C)C` (configuration not stated), the inhibition is 27.3% (active). Take `CCCCN(C(=O)/C=C/c1ccco1)c1c(N)n(CC(C)C)c(=O)[nH]c1=O`: the inhibition is -1.15%. For `CC(=O)COc1ccc2c(-c3ccccc3)cc(=O)oc2c1`, the inhibition was -1.64%. Next, `CS(=O)(=O)Nc1ccccc1N=C(c1ccccc1)c1ccccc1`: 5.79%.

On to `CC(=O)Nc1ccc(S(=O)(=O)NC2(C(F)(F)F)C(=O)Nc3c2c(=O)[nH]c(=O)n3Cc2ccccc2)cc1` (configuration not stated), for which the inhibition was 24.4% (active). Next, `COc1cc2c(cc1OC)C1C(=O)c3cc(OS(C)(=O)=O)c(OC)cc3C1N(C)C2=O` (configuration not stated): 0.81%; `CN(C(=O)c1ccc(NC(=O)Cc2cccc(NC(=O)C3CCN(C(=O)c4ccccc4)CC3)c2)cc1)C1CC1`: 4.32%; `CC(C)COc1ccc(C(=O)OCC(=O)NCCC2=CCCCC2)cc1`: 2.59%. Turning to `COc1cccc(/C=N/Nc2ccc(S(=O)(=O)Nc3ccccc3C(=O)O)cc2[N+](=O)[O-])c1O`, the inhibition was 32.2% (active).

Turning to `Cc1ccc(CN(C)Cc2cc(=O)oc3cc(C)c(Cl)cc23)cc1`, the inhibition is 28.5% (active). Next, `CC(=O)Oc1ccc2c(c1)C(=O)c1ccccc1C2=O`: 7.25%; `CC(=O)c1cccc(NC(=O)N2CCCC2C(=O)NCCc2ccccc2)c1` (configuration not stated): 4.97%; `Cc1ccc(NS(=O)(=O)c2ccc(N/N=C/c3ccccc3OCC(=O)O)c([N+](=O)[O-])c2)c(C)c1`: 4.33%. `Cc1ccc(S(=O)(=O)NCCC(c2ccccc2)c2ccccc2)cc1C(=O)O`: the inhibition is 29% (active). `CC(C)C[C@H]1CN([C@@H](CC(C)C)CN2CCC[C@@H]2CN2C(=O)C(=O)NC[C@@H]2Cc2ccccc2)C(=O)C(=O)N1CCc1ccccc1`: the inhibition is 1.5%.

For the compound `N/C(=N\OC(=O)CCc1ccccc1)c1ccc(Cl)cc1`, the inhibition is 63.8% (active). Consider `COc1ccc(CC(NC(C)=O)C(=O)NC2CCN(C(=O)Nc3ccc(C#N)cc3)CC2)cc1OC` (configuration not stated), for which the inhibition was 2.86%.

As for `COc1ccc(-c2cc(C(F)(F)F)nc(S(C)(=O)=O)n2)cc1OC`, the inhibition was -1.46%. With `O=C(O)/C=C/C(=O)NNc1ccc([N+](=O)[O-])cc1`, the inhibition is 4.93%. With `O=C1C(Cl)=C(Oc2ccccc2)C(=O)c2ccccc21`, the inhibition is 33.9% (active). Next, `O=C(NNC(=O)c1ccc2ccccc2c1)c1ccc(Cl)cc1`: 3.28%; `O=c1[nH]c(CCl)nc2cc(-c3ccc(Cl)cc3)sc12`: 43.4% (active). For `CCc1ccc(NC(=O)NC(C)c2ccc3c(c2)OCO3)cc1` (configuration not stated), the inhibition is 4.07%. As to `CC(=O)NCC(=O)N(Cc1ccco1)C1(C(=O)NC2CCCC2)CCCCC1`, the inhibition was 1.82%. As for `C=CCNC(=O)CCCOc1cccc(C)c1`, the inhibition was -2.13%.

Consider `CCc1nnc(NC(=O)c2nc3nccc(C)n3n2)s1`, for which the inhibition was 7.37%. For `COc1ccccc1N1CCN(C(=O)c2ccc(Cl)c(S(=O)(=O)N3CCCC3)c2)CC1`, the inhibition was 2.58%.

As for `CCC(C)[C@H]1COCCS(=O)(=O)N1Cc1ccc(C)cc1` (some centres not stated), the inhibition is 7.04%. Turning to `COc1ccccc1N1CCN(S(=O)(=O)c2ccc(Cl)cc2)CC1`, the inhibition is 31.7% (active). `O=C(CNC(=O)c1cc(S(=O)(=O)N2CCOCC2)ccc1N1CCCC1)Nc1ccc(F)c(F)c1`: the inhibition is -4.31%. Take `CC(=O)Nc1ccc(S(=O)(=O)NCCc2ccccc2)cc1`: the inhibition is 3.04%. Next, `CCn1c(SCC(=O)Nc2nc(C)cs2)nnc1C(C)NC(=O)c1ccccc1` (configuration not stated): 8.33%; `CSC1=NC2(C)CCCCC2C12C=CC(=O)C=C2` (configuration not stated): 24.6% (active); `O=C1/C(=C\c2ccc(O)cc2)CCC1CNc1ccc(Cl)cc1` (configuration not stated): -1.51%. For `C=CCN(c1ccc(Cl)cc1)S(=O)(=O)c1cccc(C(=O)OCC(=O)N(C)C)c1`, the inhibition is 27.3% (active). `CCCS(=O)(=O)Nc1c(C(=O)O)[nH]c2ccccc12`: the inhibition is 1.36%. For the compound `CN(CCc1ccccn1)S(=O)(=O)c1ccc2c3c(cccc13)C(=O)N2`, the inhibition was -2.83%.

For the compound `CNC(=O)/C(=C\C=C\c1ccccc1)NC(=O)c1ccc([N+](=O)[O-])cc1`, the inhibition is -3.09%. In the case of `CC12c3ccccc3C(c3ccccc31)C1C(=O)N(Cc3cccnc3)C(=O)C12` (configuration not stated), the inhibition is 1.4%. For the compound `O=[N+]([O-])c1ccc(NCCCO)c(C(F)(F)F)c1`, the inhibition was 6.89%. Take `CSc1ncnc2c1ncn2CC(=O)C1CCC2C3CCC4=CC(=O)CCC4(C)C3CCC12C` (configuration not stated): the inhibition was 3.57%.

As for `Cc1cc(C)c(NC(=O)CN2CCOCCOCCOCCOCC2)c(C)c1`, the inhibition is 0.53%. On to `CC(Oc1ccc(Cl)cc1)C(=O)OCC(=O)Nc1ncc(Cl)cc1Cl` (configuration not stated), for which the inhibition is 30.6% (active). With `O=C(Cc1ccc(S(=O)(=O)N2CCOCC2)s1)Nc1ccc(Br)c(C(F)(F)F)c1`, the inhibition is -4.41%. Next, `Cc1c(C(=O)NC2CCCCC2)oc2ccccc12`: 1.03%; `COC(=O)C1=C(N)Oc2cc(C)[nH]c(=O)c2C1c1ccc(Cl)cc1` (configuration not stated): -2.03%; `NS(=O)(=O)c1ccc(CCNC(=O)c2ccc(Cl)cc2[N+](=O)[O-])cc1`: -2.98%. The figure for `Oc1[nH]c2ccc(Br)cc2c1N=Nc1nn[nH]n1` is 73.3% (active); for `O=C(NCCN1CCN(C(=O)c2cccc([N+](=O)[O-])c2)CC1)C(=O)NCc1ccc(Cl)cc1` it is 10.4%; for `Cc1cc(NC(=O)CSc2nc3ccccc3n2CC(C)C)no1` it is 4.62%. The figure for `CCOC(=O)c1c(C)[nH]c2c1-c1ccccc1C(=O)C2=O` is 46.4% (active); for `CCCc1[nH]nc2c1C(c1ccc(Br)s1)C(C#N)=C(N)O2` (configuration not stated) it is 19.3%. Turning to `CC1CC(=O)Nc2ccccc2N1C(=O)COc1ccc2cc(Br)ccc2c1` (configuration not stated), the inhibition is 16.6%.

Consider `CC(=O)c1sc(NC(=O)CCN2C(=O)C3CC=CCC3C2=O)nc1-c1ccccc1` (configuration not stated), for which the inhibition is -3.33%. On to `COc1ccccc1-c1noc(CSc2nc(C)cc(=O)[nH]2)n1`, for which the inhibition was 1.01%. Regarding `O=C(c1ccc2c(c1)C(=O)N(Cc1ccncc1)C2=O)N1CCN(S(=O)(=O)c2ccc(OC(F)(F)F)cc2)CC1`, the inhibition is 5.75%.

As for `C=CCOc1ccc(/C=N/n2cncn2)cc1OC`, the inhibition is 6.27%. The figure for `Cc1ccc(S(=O)(=O)N2CCN(C(=O)CN3C(=O)NC(C)(c4ccc(Cl)cc4)C3=O)CC2)c(C)c1` (configuration not stated) is 5.07%; for `COc1cc(C(=O)NCC(=O)NCCSc2ccc(Br)cc2)cc(OC)c1OC` it is 18.7%.

Regarding `COc1ccc(Cl)cc1C=CC=Nc1ccc(S(N)(=O)=O)cc1`, the inhibition is -2.05%. Turning to `O=c1cc(-c2ccccc2)nc(N2CCCCC2)[nH]1`, the inhibition was -3.66%.

In the case of `Cc1ccccc1/C=C\c1nc(O)c([N+](=O)[O-])c(=O)[nH]1`, the inhibition was 9.97%.

`CCC(C(=O)OCC(=O)Nc1ccccc1-c1ccccc1)c1ccccc1` (configuration not stated): the inhibition was 7.25%. As for `CC(NC(=O)CC1SC(N)=NC1=O)c1ccccc1` (configuration not stated), the inhibition is 3.61%.

Turning to `COc1cccc(N2CCN(CC(=O)Nc3ccnn3C3CCCC3)CC2)c1`, the inhibition is 1.78%. For `O=C(O)CSc1nnc(-c2ccc3c(c2)OCO3)n1-c1ccccc1`, the inhibition was 0.01%. Take `Cc1ccc(S(=O)(=O)CCC(=O)OCC(=O)NCCc2ccc(S(N)(=O)=O)cc2)cc1`: the inhibition was -1.78%. On to `Cc1ccc(N(CCC(=O)O)S(=O)(=O)c2cccc(C(F)(F)F)c2)cc1`, for which the inhibition was 19.6%. For the compound `CC1(C(=O)OCC(=O)Nc2ncc(Cl)cc2Cl)CC1(Cl)Cl` (configuration not stated), the inhibition is 2.15%. Turning to `CCN(C(=O)CN1CCN(Cc2ccccc2)CC1)c1c(N)n(Cc2ccccc2)c(=O)[nH]c1=O`, the inhibition was -0.83%. As for `CC(C)NC(=O)Nc1cccc2c1O[C@H](CN(C)S(=O)(=O)c1cccs1)[C@@H](C)CN([C@H](C)CO)C2=O`, the inhibition is 6.94%.

`N#Cc1c(-c2ccccc2)nc(SCc2cccc(C(F)(F)F)c2)[nH]c1=O`: the inhibition is 14.2%.
